Laboratory results taken from PubChem BioAssay (NCI).
The panel holds about 83,000 compounds, 20% with a hit somewhere; the sample as a whole holds those more often.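 96-well plates, one dose, 48 hours. Percent growth reported; active if below 10.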 A number with no mark means an inactive call. Calls of active or inactive are those of the source.

Assays:
Assay in all cases: NCI-60 one-dose screen, 48 h (100 = growth as untreated, 0 = no growth, -100 = all killed)
Conditions in all cases: 10 µM
[1] = system: SK-MEL-2 melanoma
[2] = system: SN12C renal
[3] = system: UO-31 renal
[4] = system: TK-10 renal
[5] = system: ACHN renal
[6] = system: CAKI-1 renal
[7] = system: A498 renal
[8] = system: CCRF-CEM leukemia
[9] = system: MOLT-4 leukemia
[10] = system: SR leukemia
[11] = system: RPMI-8226 leukemia
[12] = system: OVCAR-8 ovarian
[13] = system: OVCAR-5 ovarian
[14] = system: OVCAR-4 ovarian
[15] = system: SK-OV-3 ovarian
[16] = system: IGROV1 ovarian
[17] = system: OVCAR-3 ovarian
[18] = system: HS 578T breast
[19] = system: NCI/ADR-RES ovarian

Structure (SMILES) | growth [1] | growth [2] [%] | growth [3] | growth [4] | growth [5] | growth [6] | growth [7] | growth [8] | growth [9] | growth [10] | growth [11] | growth [12] | growth [13] [%] | growth [14] | growth [15] | growth [16] | growth [17] [%] | growth [18] [%] | growth [19] [%]
Brc1ccc(-c2cn3ccnc3c(-c3ccc(Br)cc3)n2)cc1 | 30.8% | 53.7 | 41.6% | 84.2% | 54.6% | 39.6% | 35.9% | 44.8% | 30.4% | 13.4% | 58.3% | 51.6% | 82.4 | 62.2% | 55.2% | 55.8% | 31.9 | 61.1 | 19.7
COc1ccc(-n2nnc3c(sc4ccccc43)c2=O)cc1 | 77.1% | 61.9 | 1.83% (active) | 8.22% (active) | -22.3% (active) | 36.6% | -2.38% (active) | 89.9% | 99.5% | 51.1% | 72% | 29.1% | 80.2 | -46.9% (active) | -15.6% (active) | -0.829% (active) | 24 | 21.4 | 52.9
COc1ccc(OC)c([N+](=O)[O-])c1C=O | 136% | 101 | -43.3% (active) | 154% | 92.5% | 72.2% | 59.2% | 41.4% | 66.8% | 37.2% | 75.1% | 97.8% | 107 | 105% | 101% | 101% | 101 | 89.6 | 113
COc1ccc(-c2nnc(COc3ccc(NC(=O)Nc4cccc(C(F)(F)F)c4)cc3F)o2)cc1 | 36.8% | 48.7 | 57.2% | 75.3% | 27.3% | 50.6% | 27.3% | 47.7% | 33.8% | 3.93% (active) | 33.6% | 49.1% | 82.5 | 61.4% | 103% | 68.8% | 56.9 | 67.3 | 54.8
Cc1cc(OI)c(C(C)C)cc1-c1cc(C(C)C)c(OI)cc1C | 80.7% | 101 | 83.5% | 97.3% | 96% | 95.1% | 85.4% | 98.3% | 86.8% | 84.8% | 103% | 104% | 94.4 | 109% | 92.4% | 98% | 108 | 109 | 102
Cc1ccc([P+](Cc2ccccc2)(c2ccccc2)c2ccccc2)cc1 | -29.1% (active) | 19.3 | 68.7% | 12.3% | 60.6% | 76.7% | 23% | 13.6% | 6.83% (active) | -11.9% (active) | -32.1% (active) | 3.59% (active) | 31.7 | 3.46% (active) | 21.3% | 0.953% (active) | 19.2 | 44.8 | 101
Cc1[nH]nc2c(=S)[nH]c(=O)[nH]c12 | 109% | 105 | 93.4% | 108% | 104% | 101% | 100% | 97.8% | 105% | 113% | 101% | 99.1% | 99.4 | 99.6% | 109% | 111% | 110 | 105 | 100
COc1ccc(/C(CS(=O)(=O)c2ccccc2)=N\O)cc1 | 113% | 96.9 | 104% | 92.5% | 109% | 101% | 102% | 96.3% | 98.4% | 87% | 101% | 103% | 104 | 99.4% | 112% | 109% | 125 | 104 | 115
CC(C)C[C@H](NC(=O)CCn1ccc2ccccc2c1=O)B(O)O | 63.8% | 63.7 | 57.3% | 12.8% | 28.6% | 45.6% | 7.69% (active) | 12% | 5.52% (active) | 8.08% (active) | 10.4% | 72.4% | 65.6 | 85.9% | 77.8% | 93.6% | 28.8 | 63.3 | 87.9
O=C(Nc1cccc(Cl)c1)Nc1cc2ncncc2cc1OCc1cccc(F)c1 | -24.3% (active) | 21.7 | 9.37% (active) | -3.16% (active) | 3.47% (active) | 14.6% | -9.36% (active) | 2.81% (active) | 4.84% (active) | -1.31% (active) | -0.539% (active) | 3.52% (active) | 29.6 | 22.4% | 28.1% | 19% | 12.6 | 45.9 | 13.6
COc1ccc(-c2[nH]ncc2/C=C/c2cc(C(F)(F)F)[nH]c(=O)n2)cc1 | 82.9% | 96.2 | 87.1% | 94.8% | 92.6% | 102% | 89.3% | 73% | 86% | 71.9% | 96.5% | 102% | 100 | 93.6% | 100% | 93.1% | 95.1 | 106 | 105
COc1ccc(-c2nc(-c3nc4ccc(C)cc4[nH]3)c3ccccn23)cc1 | 47% | 44.9 | 14.4% | 69.4% | 55.6% | 46.9% | 19.6% | 18.7% | 40.4% | 33.2% | -6.44% (active) | 6.19% (active) | 88.5 | 44.1% | 85.9% | 36.5% | 72.6 | 74.7 | 22.6
COc1ccc(N2CCN(c3nc(-c4ccccc4)c(C#N)c(=O)[nH]3)CC2)cc1 | 120% | 96.7 | 71.4% | 115% | 99% | 98.6% | 87.9% | 80.1% | 93.5% | 89.7% | 91.3% | 102% | 105 | 102% | 96.6% | 101% | 103 | 112 | 98.9
Nc1ccc(Sc2ccc3c4c2cccc4c(=O)n2c4ccccc4nc32)cc1 | 84.1% | 19.2 | 9.28% (active) | 78.6% | 22.1% | 5.9% (active) | 58.8% | 44.9% | -6.87% (active) | 16.1% | 50.2% | 50.7% | 85.8 | 74% | 53.9% | 34.5% | 77.8 | 59.6 | 56.6
COc1ccc(CSc2nc3cc(OC)c(OC)cc3c(=O)n2-c2ccc(OC)cc2OC)cc1 | 91.5% | 90.1 | 55.4% | 108% | 94% | 68.7% | 58.6% | 92.7% | 79.4% | 59.5% | 63.7% | 89.2% | 102 | 83.2% | 114% | 86.1% | 92.1 | 86.7 | 79.5
